SMARCA2 activ = SMARCA2 (BRM) function activators, primary screen, cell-based, luminescence, high throughput; MG213 cells, MMTV-luciferase reporter, dexamethasone, overnight; activation, % at 9.1 µM; hit rate 1% among 370,000; AID 652017, 2013; in the data active = activation above about 7.8%;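 note: 0% = vehicle wells and 100% = reference activator wells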
ABCB6 inh 2 = ABCB6 transporter inhibitors, primary screen, K562-ABCB6 cells, flow cytometry, MLPCN library | ATP-binding cassette sub-family B member 6 (Homo sapiens), Q9NP58 | fluorescence ratio to DMSO, % at 10 µM | hit rate 0.19% among 360,000 | K562-ABCB6 porphyrin accumulation, 1 h; stronger effect = lower value | AID 602162, 2011;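 active = fluorescence ratio to DMSO below 75%, the collection mean minus 3 SD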;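 note: signal is porphyrin accumulated inside mitochondria; 100% equals median channel fluorescence of DMSO control wells; lower ratio means ABCB6 inhibition with less porphyrin fluorescence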
Target sequence (Q9NP58 whole entry, looked up): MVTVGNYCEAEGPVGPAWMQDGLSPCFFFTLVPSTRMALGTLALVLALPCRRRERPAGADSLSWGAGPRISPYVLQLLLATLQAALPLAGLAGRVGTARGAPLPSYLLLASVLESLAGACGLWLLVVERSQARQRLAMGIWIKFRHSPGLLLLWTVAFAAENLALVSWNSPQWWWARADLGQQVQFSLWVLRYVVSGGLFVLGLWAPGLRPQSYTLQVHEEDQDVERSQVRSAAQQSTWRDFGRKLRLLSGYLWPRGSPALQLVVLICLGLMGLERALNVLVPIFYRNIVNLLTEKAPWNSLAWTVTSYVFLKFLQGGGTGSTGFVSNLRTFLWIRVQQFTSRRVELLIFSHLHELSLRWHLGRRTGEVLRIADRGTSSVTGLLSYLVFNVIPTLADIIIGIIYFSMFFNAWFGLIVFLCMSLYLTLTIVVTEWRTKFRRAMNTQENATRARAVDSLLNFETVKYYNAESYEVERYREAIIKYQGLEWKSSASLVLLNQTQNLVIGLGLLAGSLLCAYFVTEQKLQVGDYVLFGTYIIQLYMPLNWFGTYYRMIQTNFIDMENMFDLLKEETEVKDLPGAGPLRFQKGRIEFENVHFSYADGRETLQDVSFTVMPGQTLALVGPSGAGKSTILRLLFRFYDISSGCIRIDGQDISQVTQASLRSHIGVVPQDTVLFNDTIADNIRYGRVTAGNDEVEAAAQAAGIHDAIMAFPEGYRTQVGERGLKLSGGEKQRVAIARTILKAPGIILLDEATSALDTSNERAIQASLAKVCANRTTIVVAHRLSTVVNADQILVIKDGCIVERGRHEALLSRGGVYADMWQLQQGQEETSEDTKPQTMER
MsrA inhibitor = bovine MsrA enzyme inhibitors, primary screen, biochemical, absorbance, HTS; Methionine sulfoxide reductase A (Bos taurus); inhibition, % at 15.5 µM; hit rate 0.75% among 360,000; purified bovine MsrA, absorbance read-out; in the data active = inhibition above about 4.5%;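 note: 0% = vehicle wells with enzyme and 100% = reference inhibitor wells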
bovine MsrA act = bovine MsrA enzyme activators, primary screen, biochemical, absorbance, HTS; Methionine sulfoxide reductase A (Bos taurus); purified bovine MsrA, absorbance read-out; activation, % at 10.6 µM; hit rate 0.3% among 360,000; AID 602163, 2012; in the data active = activation above about 7.5%;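 note: 0% = vehicle and 100% = reference activator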
SMARCA2 conf = SMARCA2 (BRM) function activators, confirmation, cell-based, luminescence, triplicate | shares compounds with SMARCA2 activ | MG213 cells, MMTV-luciferase with dexamethasone, overnight; MG213 cells expressing E1A, Rb sequestered; DMSO wells 0%, reference activator 100% | activation, % at 9.1 µM | hit rate 30% among 3,500;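 active = activation above its plate's cutoff, the mean activation of tested wells plus 3 SD, cut at about 7.9% in these data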
VP16 Luc act = GAL4-VP16 luciferase reporter activation, counter-screen for SMARCA2 (BRM) activator project, cell-based, pG5luc, luminescence, high throughput; shares compounds with SMARCA2 activ; HEK293 GAL4-VP16 pG5luc reporter; scaled: DMSO wells 0%, SAHA wells 100%; activation, % at 9.1 µM; hit rate 41% among 3,500;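 active = activation above the solvent-only control well mean plus 3 SD, averaged across control plates, cut at about 5.2% in these data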
Starred values were filed as active, the others as inactive; nt = no result shown. Compounds with a hit are over-represented: about 2.1% of the library has one in this group of screens.

SMILES	SMARCA2 activ	ABCB6 inh 2	MsrA inhibitor	bovine MsrA act	SMARCA2 conf	VP16 Luc act
CCS(=O)(=O)c1ccc2c(c1)N(S(C)(=O)=O)CC(C(=O)NCCOC)O2 (stereo not drawn)	12*	87	0	-7	-1	1
CC(=O)N1CCc2cc(S(=O)(=O)NCCC(=O)N(C)Cc3ccccc3F)ccc21	-4	nt	nt	nt	nt	nt
S=C(N=Nc1ccccc1)NNc1ccccc1	10*	95	-1	0	14*	7.7*
CN1CCCCC(NC(=O)CCCl)C1=O (stereo not drawn)	-3	nt	1	nt	nt	nt
COc1ccc(C(=O)NNC(=O)c2ccc3ccccc3n2)cc1	15*	97	1	-8	-14	4
O=C1Cc2c([nH]c3ccc(Br)cc23)-c2ccccc2N1	9.2*	104	1	-13	19*	2
O=C(NC(=S)NC(=O)c1ccccc1F)c1ccccc1F	10.0*	100	1	-6	0	2
Cc1c(NS(=O)(=O)c2cc3c(cc2Br)CCN3C(=O)C2CC2)c(=O)n(-c2ccccc2)n1C	-3	nt	nt	nt	nt	nt
O=C1NC(=S)SC1=Cc1cccs1	0	132	2	-4	nt	nt
O=C(OC12CCCN(C1)/C(=C/c1ccc(Cl)cc1)C2)c1ccc(Cl)cc1 (stereo not drawn)	-2	nt	nt	nt	nt	nt
CC(=O)Nc1cccc(-c2cc(NC=O)c3ncc(-c4cccc(C(C)=O)c4)n3c2)c1	11*	90	0	-3	3	6.5*
Cc1cccc(NC(=O)Cn2c(=O)oc3ccccc32)c1	8.8*	95	0	-1	-3	1
Cc1cc(Br)cn2c(Cc3ccccc3)c(-c3ccc(C#N)cc3)nc12	-3	106	1	-3	nt	nt
COc1cccc(C(=O)/C=C2\Sc3ccccc3N2C)c1	7	100	0	-14	nt	nt
CC(C)OC(=O)c1ccc(N2C(=O)C3CC=CCC3C2=O)cc1 (stereo not drawn)	8.8*	103	1	-3	0	2
Cn1nc2sc3ccccc3n2c(=O)c1=O	-5	96	-1	-2	nt	nt
CCOC(=O)CC[C@H]1CC[C@]2(CCCN(S(=O)(=O)c3ccccc3)C2)O1	0	nt	nt	nt	nt	nt
COc1ccc(-c2coc3cc(O)ccc3c2=O)cc1O	8.0*	103	2	-3	13*	11*
COc1ccc(C(=O)N2CCCC(c3cc(C(=O)NCc4ccc(F)cc4)no3)C2)cc1 (stereo not drawn)	-3	96	1	-6	nt	nt
FC(F)(F)c1cc(Cc2nc3ccccc3n2C(CCc2ccccc2)c2nc3ccccc3[nH]2)cc(C(F)(F)F)c1 (stereo not drawn)	-4	nt	0	nt	nt	nt
CCN1CCCC1CNC(=O)c1ccc2c(c1)NC(=O)/C(=C\c1ccc(OC)c(OC)c1)S2 (stereo not drawn)	8.6*	90	0	-4	12*	0
O=C(/C=C/Nc1ccccc1F)c1ccc(Br)cc1	17*	89	0	-6	4	14*
CCOc1ccc(Cl)cc1/C=C1/C(=O)ON=C1C	8.0*	93	0	-7	5	1
COc1ccc(N2CCCN(CC(=O)Nc3ccc(Cl)c(Cl)c3)CC2)cc1	-5	nt	nt	nt	nt	nt
CCc1nc2ccc(C(=O)Nc3cccc(OCC(=O)N(C)C)c3)cn2c1N(CC)CCOC	-2	93	-1	-4	nt	nt
SMILES	SMARCA2 activ	ABCB6 inh 2	MsrA inhibitor	bovine MsrA act	SMARCA2 conf	VP16 Luc act
COc1ccc(C(=O)NC(=S)N2CCNC(=O)C2)cc1Br	0	99	0	-3	nt	nt
COc1ccc(-c2cc(C(=O)c3c(N)n(C)c(=O)n(C)c3=O)c3ccccc3n2)cc1	8.2*	96	2	-2	8.8*	7.3*
O=C(NCCC1=CCCCC1)C1CCCN(S(=O)(=O)c2cccc3cccnc23)C1 (stereo not drawn)	10*	98	-1	1	-5	-1
COCCCN1C(=O)[C@H](CC(=O)NCCCCc2ccccc2)[C@]2(C(=O)OC)CCCCC=C12	0	nt	nt	nt	nt	nt
O=C(/C=C/Nc1cccc(O)c1)c1ccccc1	8.1*	104	2	-4	6	8.1*
COc1ccc(-c2cc3ccccc3oc2=O)cc1NC(=O)c1ccc(Br)o1	5	99	0	3	nt	nt
O=C(/C=C/Nc1ccc(F)c(F)c1)c1ccc(Br)cc1	3	100	1	-3	nt	nt
O=c1ccc(Cc2ccccn2)n[nH]1	9.5*	142	0	-2	-3	-2
N#Cc1cnc2sc3ccccc3n2c1=N	9.5*	97	3	-3	9.2*	7.0*
c1ccc2cc(Cn3ccc4ccc(-c5ccc6cc[nH]c6c5)cc43)ccc2c1	0	nt	nt	nt	nt	nt
CCCNC(=O)C1(C)CCCN(C(=O)c2cccc(Cl)c2)C1 (stereo not drawn)	9.3*	96	2	-1	0	1
N#Cc1c(NCCN)nc(-c2ccco2)c2c1CCCC2	9.7*	104	2	-5	31*	0
CCc1ccc(C(O)c2ncc(-c3ccccc3F)[nH]2)cc1 (stereo not drawn)	13*	95	1	2	5	5
COc1ccccc1NC(=O)CCCC(=O)OCC(=O)c1ccc(F)cc1	-1	94	-1	-4	nt	nt
O=c1c(-c2ccc(O)cc2)coc2cc(O)cc(O)c12	9.0*	102	3	-3	14*	11*
Cn1nnc(-c2ccc(OCc3ccccc3F)cc2)n1	11*	99	0	-2	7	13*
Cc1[nH]c2ccc(C(=O)N3CCCCC3)cc2c1C	11*	94	0	-3	5	9.4*
CCN(CC)c1ccc(C=Nn2c(-c3ccc(F)cc3)n[nH]c2=S)c(O)c1	3	nt	nt	nt	nt	nt
COC(=O)c1ccc(/C=C2\CCn3c2nc2cc(C(=O)O)ccc2c3=O)cc1	nt	99	nt	-2	nt	nt
CCCCCCNC(=O)C1CSCCS(=O)(=O)N1Cc1ccc(F)cc1 (stereo not drawn)	-3	nt	nt	nt	nt	nt
CN(C1CCCCC1)S(=O)(=O)c1ccc2c(c1)c(=O)c(C(=O)N1CCc3ccccc3C1)cn2C	-1	104	-1	-4	nt	nt
COc1cccc(-c2cnc3c(NC(C)=O)cc(-c4cccc(C(=O)NCCN(C)C)c4)cn23)c1	11*	106	0	-3	22*	0
COC(=O)C[C@H]1CC[C@@H]2[C@@H](COc3ccc(NS(=O)(=O)c4ccccc4Cl)cc3C(=O)N2C)O1	-3	nt	nt	nt	nt	nt
Cc1ccc(NC(=O)CN2C(=O)N/C(=C/c3ccc(C)o3)C2=O)cc1	2	105	1	-9	nt	nt
O=C(CNC(=O)c1ccccc1F)NCCc1ccc(Cl)cc1Cl	9.5*	94	-1	-2	-2	2

Compound activity from PubChem BioAssay.
